# From ChEMBL document CHEMBL1961873, “Compounds: GSK PKIS; Assays: Nanosyn kinase panel” (2012)
# Legend:
# [1] = biological target: Sphingosine kinase 1 (Homo sapiens) (UniProt Q9NYA1); conditions: at 1 µM;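 note: mean SPHK1 inhibition value reported from the GSK PKIS kinase panel screen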
# [2] = biological target: T1, Sphingosine kinase 2 (Homo sapiens) (UniProt Q9NRA0); conditions: at 0.1 µM
# T1 sequence (whole entry): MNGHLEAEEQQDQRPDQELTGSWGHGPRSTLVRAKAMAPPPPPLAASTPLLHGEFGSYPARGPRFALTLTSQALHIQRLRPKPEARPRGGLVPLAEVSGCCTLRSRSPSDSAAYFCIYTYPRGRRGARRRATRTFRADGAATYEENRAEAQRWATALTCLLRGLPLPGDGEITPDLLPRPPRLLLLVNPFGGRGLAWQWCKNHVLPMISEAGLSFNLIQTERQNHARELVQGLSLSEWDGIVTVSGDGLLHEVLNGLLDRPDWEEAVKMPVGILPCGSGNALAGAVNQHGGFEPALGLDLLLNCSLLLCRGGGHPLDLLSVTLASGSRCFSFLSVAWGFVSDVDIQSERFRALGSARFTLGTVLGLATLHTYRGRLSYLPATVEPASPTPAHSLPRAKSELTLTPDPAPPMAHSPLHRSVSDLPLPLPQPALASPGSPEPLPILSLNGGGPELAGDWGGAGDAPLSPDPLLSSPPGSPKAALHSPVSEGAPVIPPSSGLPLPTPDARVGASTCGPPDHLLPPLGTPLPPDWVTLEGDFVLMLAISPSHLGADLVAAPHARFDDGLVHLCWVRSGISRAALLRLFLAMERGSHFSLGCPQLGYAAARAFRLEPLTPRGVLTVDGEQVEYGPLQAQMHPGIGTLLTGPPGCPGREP
# [3] = biological target: T1, Sphingosine kinase 2 (Homo sapiens); conditions: at 1 µM
# [4] = biological target: Casein kinase II subunit alpha (Homo sapiens) (UniProt P68400); conditions: at 0.1 µM
# [5] = biological target: Casein kinase II subunit alpha (Homo sapiens) (UniProt P68400); conditions: at 1 µM
# [6] = biological target: T2, Inhibitor of nuclear factor kappa-B kinase subunit alpha (Homo sapiens) (UniProt O15111); conditions: at 0.1 µM
# T2 sequence (whole entry): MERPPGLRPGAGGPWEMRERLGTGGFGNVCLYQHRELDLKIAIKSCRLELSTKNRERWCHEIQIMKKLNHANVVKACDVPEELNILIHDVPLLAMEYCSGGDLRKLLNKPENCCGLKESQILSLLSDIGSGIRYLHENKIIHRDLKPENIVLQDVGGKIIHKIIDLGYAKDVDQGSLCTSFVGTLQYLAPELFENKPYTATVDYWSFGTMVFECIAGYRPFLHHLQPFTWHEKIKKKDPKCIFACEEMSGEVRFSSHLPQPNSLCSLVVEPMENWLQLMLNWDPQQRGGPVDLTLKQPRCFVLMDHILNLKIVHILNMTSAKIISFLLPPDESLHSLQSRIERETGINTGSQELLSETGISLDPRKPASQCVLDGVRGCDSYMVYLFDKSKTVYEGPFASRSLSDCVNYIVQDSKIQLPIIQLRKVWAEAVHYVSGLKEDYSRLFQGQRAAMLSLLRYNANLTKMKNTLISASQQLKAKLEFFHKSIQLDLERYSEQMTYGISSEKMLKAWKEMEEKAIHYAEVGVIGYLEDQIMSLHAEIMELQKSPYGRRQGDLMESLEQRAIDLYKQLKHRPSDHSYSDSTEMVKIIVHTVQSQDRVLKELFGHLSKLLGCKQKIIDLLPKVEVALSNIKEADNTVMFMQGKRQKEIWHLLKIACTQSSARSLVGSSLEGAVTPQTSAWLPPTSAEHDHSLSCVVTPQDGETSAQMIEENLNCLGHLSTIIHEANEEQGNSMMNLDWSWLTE
# [7] = biological target: T2, Inhibitor of nuclear factor kappa-B kinase subunit alpha (Homo sapiens); conditions: at 1 µM
# [8] = biological target: T3, Inhibitor of nuclear factor kappa-B kinase subunit beta (Homo sapiens) (UniProt O14920); conditions: at 0.1 µM
# T3 sequence (whole entry): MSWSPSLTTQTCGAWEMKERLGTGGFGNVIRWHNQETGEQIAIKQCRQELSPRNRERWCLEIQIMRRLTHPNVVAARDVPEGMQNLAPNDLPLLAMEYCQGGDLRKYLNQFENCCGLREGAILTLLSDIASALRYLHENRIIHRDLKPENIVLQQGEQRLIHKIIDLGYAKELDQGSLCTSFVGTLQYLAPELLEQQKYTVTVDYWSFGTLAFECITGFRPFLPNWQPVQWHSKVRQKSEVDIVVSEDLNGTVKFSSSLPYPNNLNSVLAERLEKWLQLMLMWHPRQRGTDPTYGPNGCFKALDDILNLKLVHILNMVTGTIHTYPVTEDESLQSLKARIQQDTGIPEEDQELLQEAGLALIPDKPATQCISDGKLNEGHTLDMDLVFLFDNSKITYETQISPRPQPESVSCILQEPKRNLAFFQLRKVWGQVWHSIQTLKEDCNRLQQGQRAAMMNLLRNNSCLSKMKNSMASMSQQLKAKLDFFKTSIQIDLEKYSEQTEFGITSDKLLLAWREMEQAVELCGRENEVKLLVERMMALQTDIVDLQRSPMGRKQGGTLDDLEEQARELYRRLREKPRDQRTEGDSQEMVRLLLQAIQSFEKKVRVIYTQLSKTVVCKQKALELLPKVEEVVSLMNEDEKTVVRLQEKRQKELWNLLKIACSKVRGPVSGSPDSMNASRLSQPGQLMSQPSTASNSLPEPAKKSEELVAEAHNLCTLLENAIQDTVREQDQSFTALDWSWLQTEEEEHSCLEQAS
# [9] = biological target: T3, Inhibitor of nuclear factor kappa-B kinase subunit beta (Homo sapiens); conditions: at 1 µM
# [10] = biological target: T4, Inhibitor of nuclear factor kappa-B kinase subunit epsilon (Homo sapiens) (UniProt Q14164); conditions: at 0.1 µM
# T4 sequence (whole entry): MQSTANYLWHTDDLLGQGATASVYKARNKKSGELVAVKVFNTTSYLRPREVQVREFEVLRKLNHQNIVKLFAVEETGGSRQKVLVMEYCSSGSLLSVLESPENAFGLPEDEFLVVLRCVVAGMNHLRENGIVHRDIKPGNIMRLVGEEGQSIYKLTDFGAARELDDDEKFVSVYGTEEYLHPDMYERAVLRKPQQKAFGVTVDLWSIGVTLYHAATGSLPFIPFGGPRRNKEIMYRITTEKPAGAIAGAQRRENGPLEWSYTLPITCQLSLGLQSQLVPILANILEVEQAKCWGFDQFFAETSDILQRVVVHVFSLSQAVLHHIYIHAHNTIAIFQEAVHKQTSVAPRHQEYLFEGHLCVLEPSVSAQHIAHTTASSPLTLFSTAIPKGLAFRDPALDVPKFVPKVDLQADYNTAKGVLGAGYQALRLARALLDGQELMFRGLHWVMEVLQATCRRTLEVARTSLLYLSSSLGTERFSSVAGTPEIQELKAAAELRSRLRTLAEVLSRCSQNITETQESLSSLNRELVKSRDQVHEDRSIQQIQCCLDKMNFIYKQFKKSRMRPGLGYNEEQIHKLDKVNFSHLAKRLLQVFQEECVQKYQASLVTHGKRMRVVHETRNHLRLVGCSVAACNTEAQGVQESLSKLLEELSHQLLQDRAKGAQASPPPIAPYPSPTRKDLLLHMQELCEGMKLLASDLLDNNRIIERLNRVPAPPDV
# [11] = biological target: T4, Inhibitor of nuclear factor kappa-B kinase subunit epsilon (Homo sapiens); conditions: at 1 µM
# [12] = biological target: T5, Serine/threonine-protein kinase Nek1 (Homo sapiens) (UniProt Q96PY6); conditions: at 0.1 µM
# T5 sequence (whole entry): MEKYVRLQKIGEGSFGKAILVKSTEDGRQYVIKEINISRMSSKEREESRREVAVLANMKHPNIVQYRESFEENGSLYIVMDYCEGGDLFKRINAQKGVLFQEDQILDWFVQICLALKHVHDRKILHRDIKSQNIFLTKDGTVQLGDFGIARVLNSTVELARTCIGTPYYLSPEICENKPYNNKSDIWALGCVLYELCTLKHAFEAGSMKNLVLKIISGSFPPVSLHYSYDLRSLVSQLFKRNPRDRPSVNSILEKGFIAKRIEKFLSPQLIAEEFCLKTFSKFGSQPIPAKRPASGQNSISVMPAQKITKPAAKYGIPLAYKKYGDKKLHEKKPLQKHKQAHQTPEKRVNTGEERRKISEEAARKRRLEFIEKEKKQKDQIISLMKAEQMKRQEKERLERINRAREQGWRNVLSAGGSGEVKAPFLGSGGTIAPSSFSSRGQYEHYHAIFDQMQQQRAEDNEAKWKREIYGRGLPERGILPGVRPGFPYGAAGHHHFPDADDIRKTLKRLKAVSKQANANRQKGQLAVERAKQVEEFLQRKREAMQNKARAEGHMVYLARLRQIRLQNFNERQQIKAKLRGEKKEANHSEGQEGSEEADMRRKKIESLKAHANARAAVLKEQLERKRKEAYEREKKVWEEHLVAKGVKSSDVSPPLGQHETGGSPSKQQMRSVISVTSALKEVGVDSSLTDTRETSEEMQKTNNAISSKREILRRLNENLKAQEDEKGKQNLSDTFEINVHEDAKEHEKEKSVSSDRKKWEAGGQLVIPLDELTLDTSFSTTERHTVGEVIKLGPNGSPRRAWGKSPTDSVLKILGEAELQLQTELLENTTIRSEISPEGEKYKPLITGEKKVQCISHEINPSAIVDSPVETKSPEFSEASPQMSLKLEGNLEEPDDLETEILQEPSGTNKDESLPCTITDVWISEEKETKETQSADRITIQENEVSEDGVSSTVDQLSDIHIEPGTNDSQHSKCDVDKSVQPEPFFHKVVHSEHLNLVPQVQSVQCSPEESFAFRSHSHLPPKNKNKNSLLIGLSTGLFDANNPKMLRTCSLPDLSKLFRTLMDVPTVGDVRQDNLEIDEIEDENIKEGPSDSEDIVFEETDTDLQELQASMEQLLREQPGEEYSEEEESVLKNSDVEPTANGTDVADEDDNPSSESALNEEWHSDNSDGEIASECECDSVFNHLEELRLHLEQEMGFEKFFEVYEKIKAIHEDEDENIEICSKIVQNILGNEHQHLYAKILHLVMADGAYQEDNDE
# [13] = biological target: T5, Serine/threonine-protein kinase Nek1 (Homo sapiens); conditions: at 1 µM
# [14] = biological target: T6, Serine/threonine-protein kinase Nek2 (Homo sapiens) (UniProt P51955); conditions: at 0.1 µM
# T6 sequence (whole entry): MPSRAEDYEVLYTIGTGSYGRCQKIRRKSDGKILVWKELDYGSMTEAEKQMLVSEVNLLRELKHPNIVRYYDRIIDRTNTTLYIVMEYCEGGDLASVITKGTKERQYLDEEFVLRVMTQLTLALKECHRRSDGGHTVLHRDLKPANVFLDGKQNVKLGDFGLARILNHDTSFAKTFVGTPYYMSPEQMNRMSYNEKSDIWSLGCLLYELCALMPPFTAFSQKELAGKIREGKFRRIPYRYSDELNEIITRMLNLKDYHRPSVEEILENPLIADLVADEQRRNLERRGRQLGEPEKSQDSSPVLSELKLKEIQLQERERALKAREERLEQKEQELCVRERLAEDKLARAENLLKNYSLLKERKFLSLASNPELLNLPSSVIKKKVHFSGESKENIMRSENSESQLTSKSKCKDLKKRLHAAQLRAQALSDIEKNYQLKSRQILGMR
# [15] = biological target: T6, Serine/threonine-protein kinase Nek2 (Homo sapiens); conditions: at 1 µM
# [16] = biological target: Serine/threonine-protein kinase Nek6 (Homo sapiens) (UniProt Q9HC98); conditions: at 0.1 µM
# [17] = biological target: Serine/threonine-protein kinase Nek6 (Homo sapiens) (UniProt Q9HC98); conditions: at 1 µM
# [18] = biological target: Serine/threonine-protein kinase Nek7 (Homo sapiens) (UniProt Q8TDX7); conditions: at 0.1 µM
# [19] = biological target: Serine/threonine-protein kinase Nek7 (Homo sapiens) (UniProt Q8TDX7); conditions: at 1 µM
# [20] = biological target: T7, Serine/threonine-protein kinase Nek9 (Homo sapiens) (UniProt Q8TD19); conditions: at 0.1 µM;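 note: reported value is the mean percent inhibition of NEK9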
# T7 sequence (whole entry): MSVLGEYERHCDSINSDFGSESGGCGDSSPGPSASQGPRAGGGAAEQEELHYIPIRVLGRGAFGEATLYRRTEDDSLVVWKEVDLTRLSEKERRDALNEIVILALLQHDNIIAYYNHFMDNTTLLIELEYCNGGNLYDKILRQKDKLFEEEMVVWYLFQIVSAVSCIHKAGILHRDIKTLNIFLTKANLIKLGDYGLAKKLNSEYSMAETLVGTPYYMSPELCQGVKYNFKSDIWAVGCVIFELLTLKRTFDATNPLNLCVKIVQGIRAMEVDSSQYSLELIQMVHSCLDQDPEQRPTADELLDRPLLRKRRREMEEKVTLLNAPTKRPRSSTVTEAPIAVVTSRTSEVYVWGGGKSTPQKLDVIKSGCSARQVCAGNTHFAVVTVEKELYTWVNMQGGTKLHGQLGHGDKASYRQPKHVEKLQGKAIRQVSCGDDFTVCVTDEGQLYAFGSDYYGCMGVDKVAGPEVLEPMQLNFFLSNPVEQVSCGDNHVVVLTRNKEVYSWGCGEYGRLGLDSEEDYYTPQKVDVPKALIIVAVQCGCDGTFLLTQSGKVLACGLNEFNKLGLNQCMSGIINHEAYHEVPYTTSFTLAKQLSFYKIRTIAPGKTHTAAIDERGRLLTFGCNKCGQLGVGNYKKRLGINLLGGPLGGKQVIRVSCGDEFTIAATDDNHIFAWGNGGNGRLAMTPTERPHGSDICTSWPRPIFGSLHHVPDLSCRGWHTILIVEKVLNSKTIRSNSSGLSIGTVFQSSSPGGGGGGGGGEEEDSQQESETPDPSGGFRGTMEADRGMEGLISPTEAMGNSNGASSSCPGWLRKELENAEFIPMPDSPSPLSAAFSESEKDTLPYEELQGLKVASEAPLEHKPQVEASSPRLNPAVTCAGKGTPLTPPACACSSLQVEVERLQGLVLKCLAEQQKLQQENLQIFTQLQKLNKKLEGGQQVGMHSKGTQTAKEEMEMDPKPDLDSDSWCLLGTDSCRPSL
# Chain of Serine/threonine-protein kinase Nek6 (Homo sapiens) (Q9HC98 whole entry): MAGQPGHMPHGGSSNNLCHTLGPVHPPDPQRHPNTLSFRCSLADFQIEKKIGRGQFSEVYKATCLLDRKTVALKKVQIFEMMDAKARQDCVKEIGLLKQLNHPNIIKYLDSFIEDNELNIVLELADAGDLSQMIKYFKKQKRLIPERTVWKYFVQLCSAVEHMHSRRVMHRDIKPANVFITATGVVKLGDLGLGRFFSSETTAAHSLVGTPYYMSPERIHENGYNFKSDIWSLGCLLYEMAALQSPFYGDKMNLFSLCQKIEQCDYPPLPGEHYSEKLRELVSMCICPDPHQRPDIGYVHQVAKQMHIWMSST
# Chain of Casein kinase II subunit alpha (Homo sapiens) (P68400 whole entry, looked up): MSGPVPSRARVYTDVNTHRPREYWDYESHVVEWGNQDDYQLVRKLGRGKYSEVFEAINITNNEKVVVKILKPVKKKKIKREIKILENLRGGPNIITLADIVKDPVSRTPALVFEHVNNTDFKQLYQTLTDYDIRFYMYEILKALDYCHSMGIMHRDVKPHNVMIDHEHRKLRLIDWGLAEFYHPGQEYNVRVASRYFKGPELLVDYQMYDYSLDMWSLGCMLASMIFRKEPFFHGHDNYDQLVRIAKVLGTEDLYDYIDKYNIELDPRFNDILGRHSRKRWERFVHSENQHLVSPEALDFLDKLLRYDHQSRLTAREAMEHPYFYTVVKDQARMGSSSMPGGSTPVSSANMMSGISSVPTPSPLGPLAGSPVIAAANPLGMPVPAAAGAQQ
# Chain of Serine/threonine-protein kinase Nek7 (Homo sapiens) (Q8TDX7 whole entry, looked up): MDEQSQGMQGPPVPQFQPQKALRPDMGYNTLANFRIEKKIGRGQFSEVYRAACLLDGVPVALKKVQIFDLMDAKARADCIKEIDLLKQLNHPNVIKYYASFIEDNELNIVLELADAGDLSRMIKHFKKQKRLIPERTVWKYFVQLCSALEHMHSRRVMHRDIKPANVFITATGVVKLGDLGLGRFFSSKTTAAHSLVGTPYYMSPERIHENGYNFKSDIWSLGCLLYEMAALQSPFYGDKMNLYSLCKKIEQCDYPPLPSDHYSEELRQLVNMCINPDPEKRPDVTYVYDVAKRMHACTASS
# Chain of Sphingosine kinase 1 (Homo sapiens) (Q9NYA1 whole entry): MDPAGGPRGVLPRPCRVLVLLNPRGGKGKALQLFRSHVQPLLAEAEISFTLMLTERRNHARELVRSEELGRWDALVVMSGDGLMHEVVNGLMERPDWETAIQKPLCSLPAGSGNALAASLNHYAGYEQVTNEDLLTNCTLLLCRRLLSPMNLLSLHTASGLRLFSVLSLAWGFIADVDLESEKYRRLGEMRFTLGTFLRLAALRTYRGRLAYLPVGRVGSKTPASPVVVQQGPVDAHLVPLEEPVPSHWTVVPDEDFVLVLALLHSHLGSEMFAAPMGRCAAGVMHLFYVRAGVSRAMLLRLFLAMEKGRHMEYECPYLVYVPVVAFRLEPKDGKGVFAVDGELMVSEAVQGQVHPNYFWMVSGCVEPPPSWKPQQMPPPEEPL
compound,measurement,setting,value
CS(=O)(=O)Nc1ccc(N/C=C2\C(=O)Nc3ccccc32)cc1,inhibition,[1],0.22%
same,inhibition,[2],-1.15%
same,inhibition,[3],0.65%
same,inhibition,[4],2.93%
same,inhibition,[5],0.34%
same,inhibition,[6],-1.19%
same,inhibition,[7],13.7%
same,inhibition,[8],-4.89%
same,inhibition,[9],-1.38%
same,inhibition,[10],-4.27%
same,inhibition,[11],7.71%
same,inhibition,[12],-1.43%
same,inhibition,[13],-2.34%
same,inhibition,[14],-2.87%
same,inhibition,[15],-3.33%
same,inhibition,[16],-1.58%
same,inhibition,[17],-2.98%
same,inhibition,[18],-4.38%
same,inhibition,[19],-3.48%
same,inhibition,[20],-0.57%
